Assay outcomes from PubChem.
DT40 TDP1 no CPT – qHTS for Inhibitors of human tyrosyl-DNA phosphodiesterase 1 (TDP1): qHTS in cells in absence of CPT; DT40 Tdp1-/- hTDP1 cells, no CPT, ATP luminescence, 48 h; Potency, µM (series often up to 46.2 µM), without a hit: at the highest dose activity change, negative = growth inhibition, most hits filed as inhibitors; 420,000 tested, 15% active; further: nearly all actives have a fitted effect of over 55% in size
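DT40 Tdp1-/-;hTDP1 cells, no CPT (DMSO vehicle only), 400 cells/well; compounds pin-transferred; ≥48 hr, 37 °C; CellTiter-Glo 30 min RT dark, luminescence read.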
KB-V1 MDR tox – kills drug-selected multidrug resistant KB-V1 cells. Potency, µM (titrated, usually from 46.1 µM), hits mostly cytotoxic. KB-V1 MDR cells viability, CellTiter-Glo, 72 h. AID 1347076. 400,000 tested, 3.4% active; further: nearly all actives have a fitted effect of over 60% in size
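KB-V1, DMEM (no phenol red) + 10% FBS; cpd pin-transferred, titration series; 72 h, 37 degrees C; CellTiter-Glo, luminescence. Data normalized, curve-fit.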
HT1080 IDH1KD tx – HT-1080 IDH1 knockdown cell toxicity (counter line); AID 686971; Potency, µM (doses to about 46.1 µM), for inactives: top-dose activity, negative = toxicity, most hits filed as cytotoxic; 360,000 tested, 2% active; HT-1080 IDH1 knockdown viability, ATP luminescence, 48 h;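 further: 0% = DMSO wells and -100% = cell-free medium wells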
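CellTiter-Glo luminescence after 48 h compound exposure at 37 degrees C of IDH1-knockdown HT-1080 cells in 5% FBS RPMI. %Activity scaled between DMSO wells and cell-free media wells, with curves fitted and assigned curve classes.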
DT40 TDP1 CPT – DT40-hTDP1 cell growth loss with CPT; Potency, µM (highest dose often 46.2 µM), for inactives: top-dose activity change, negative = growth inhibition, usual class: inhibitors; 420,000 tested, 12% active; AID 686979; chicken DT40 Tdp1-/-;hTDP1 cells + 20 nM CPT, ATP luminescence, 48 h; further: nearly all actives have a fitted effect of over 55% in size
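Cell growth measured by CellTiter-Glo luminescence after a minimum 48 h, 37 C compound exposure with 20 nM CPT in Tdp1-knockout DT40 cells stably expressing hTDP1, seeded 400/well; qHTS titration format.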
KB-3-1 cytotox – KB-3-1 parental cell cytotoxicity. KB-3-1 viability, CellTiter-Glo ATP luminescence, 72 h. Potency, µM (series often up to 46.1 µM), actives largely listed as cytotoxic. 400,000 tested, 1.4% active. AID 1347075; further: nearly all actives have a fitted effect of over 60% in size
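Luminescent ATP read-out (CellTiter-Glo) measures survival of drug-naive KB-3-1 cells after 72 h compound exposure at 37 °C. Titration series was screened from lowest to highest concentration, with DMSO vehicle plates as background controls.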
HT1080-NT tox – kills 2HG-producing HT-1080-NT fibrosarcoma cells | HT-1080-NT fibrosarcoma viability, CellTiter-Glo ATP luminescence, 48 h | Potency, µM (highest dose often 46.1 µM), inactives show at the highest dose activity, negative = less viability, most hits filed as cytotoxic | 360,000 tested, 1.6% active | AID 686970;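 further: NT is the 2HG producing partner of a matched IDH1 knockdown line; 0% = DMSO-treated cells and -100% = media-only wells without cells; nearly all actives have a fitted effect of over 55% in size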
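Luminescent CellTiter-Glo readout after 48 hours of compound exposure at 37 degrees C defined viability of HT-1080-NT cells. Activity was normalized to DMSO wells and cell-free media wells; concentration-response curves were fitted and assigned curve classes.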
Numbers without * were called inactive; i = inactive; u = inconclusive; x = not tested or not shown; [ ] = another dose, or the depositor's remark. Rows were chosen to be rich in hits. Some 19% of all compounds tested hit in one or more screens of this group. The call rests on the fitted dose curve; in most records, active means well fitted curve in the direction sought with a large enough effect; inconclusive means small, poorly fitted or top-dose-only effect, or another doubt; inactive means no such curve, though single readings can be large; an effect the other way counts as inactive or inconclusive. Unless noted, on the % scale 0 is the no-effect control and ±100 the full control effect; potency means the concentration at half of the fitted maximal effect.

SMILES	DT40 TDP1 no CPT	KB-V1 MDR tox	HT1080 IDH1KD tx	DT40 TDP1 CPT	KB-3-1 cytotox	HT1080-NT tox
O=C(Nc1ccc2c(c1)OCCO2)C1CCCN(S(=O)(=O)c2cccs2)C1 (centres undefined)	u	i	-13%	13µM*	i	-11%
CCOC(=O)C1CCN(C(=O)CCc2c(C)nc3cc(-c4ccc(OC)cc4OC)nn3c2C)CC1	u	i	21%	u	i	7%
O=c1[nH]cc(C#Cc2ccccc2)c2ncncc12	-23%	x	8%	-3%	x	14%
COc1ccc(/C=N/NC(=O)c2cc(-c3ccccc3)nc3ccccc23)cc1O	1.3µM*	i	-25%	10µM*	i	-16%
Cn1c(=O)c2c(SCC(=O)Nc3ccccc3F)nc(-c3ccccc3F)nc2n(C)c1=O	15µM*	i	-4%	u	i	-2%
CC1(C)CC(=O)C2=C(C1)c1c(ccc3ccccc13)NC2c1ccc(C(=O)O)cc1 (centres undefined)	6%	i	-18%	38%	i	-4%
COCc1c(C(=O)N/N=C/c2cccc3ccccc23)nnn1-c1nonc1N	-8%	u	-5%	-2%	i	-1%
COc1ccc(C)cc1N(C(=O)c1snc(C(N)=O)c1N)C(C(=O)NC1CCCCC1)c1ccc(C)o1 (centres undefined)	18µM*	21µM*	u	18µM*	u	u
COc1ccc(C(C)(C)C)cc1NC(=O)C1C2C=CC(C2)C1C(=O)O (centres undefined)	u	i	13%	-24%	i	1%
COc1ccc(CCN2C(=O)N(c3ccc(F)cc3)C(=O)C2CC(=O)Nc2ccc(OC)cc2)cc1 (centres undefined)	u	i	x	12µM*	i	x
COc1ccc(Br)cc1CNC(C)c1ccccc1 (centres undefined)	29µM*	i	-21%	u	i	-14%
CN1CC[C@@H]2C(=O)N3CCc4ccc(-c5ccc6c(c5)OCO6)cc4[C@@H]3C[C@@H]21	u	i	-1%	18µM*	i	-1%
CC(C)(C)OC(=O)NCCc1nnc(SCc2c(Cl)cccc2Cl)o1	9%	i	-3%	-19%	i	-3%
COc1ccc2c(/C=N/NS(=O)(=O)c3ccc(C)cc3)c[nH]c2c1	-9%	i	1%	0%	i	0%
C=CCN(CC=C)S(=O)(=O)c1ccc(NC(=S)NC(=O)Cc2ccc(OC)cc2)cc1	21µM*	21µM*	u	u	i	-10%
CN(c1ccccc1)S(=O)(=O)c1cccc(NC(=O)c2ccc3ncsc3c2)c1	u	u	u	10µM*	u	u
CCOc1ccc(CNC(=O)C2Cc3cc(S(=O)(=O)N4CCCCCC4)ccc3N2C(C)=O)cc1 (centres undefined)	u	i	x	u	i	x
CC(C)(C)OC(=O)NCCCC[C@H](NC(=O)c1nc[nH]c1C(=O)N1CCc2ccccc2C1)C(=O)OC(C)(C)C	21µM*	i	-15%	26µM*	i	-7%
O=C(/C=C/c1c[nH]c2ccccc12)c1ccccc1	u	i	-16%	21µM*	i	1%
CCOC(=O)c1cc2c(=O)n3ccccc3nc2n(C)c1=NC(=O)c1c(-c2ccccc2Cl)noc1C	-3%	i	x	-14%	i	x
COc1ccccc1C(=O)NNC(=S)Nc1ccccc1	u	i	-8%	-1%	i	-1%
Cc1ccc(-c2nnc(N3CCCCCC3)c3ccccc23)cc1	16µM*	u	0%	u	23µM*	-8%
CC(C)(C)C(=O)Nc1ccc(C(=O)OC2CCCCC2)cc1	21µM*	u	u	26µM*	i	13µM*
Cc1ccc(OC(=O)c2sc3ncn(C)c(=O)c3c2C)cc1	-7%	i	2%	2%	i	0%
COc1cccc(/C=C/c2nc(C#N)c(NCCN(C)C)o2)c1	u	i	x	-30%	i	x
SMILES	DT40 TDP1 no CPT	KB-V1 MDR tox	HT1080 IDH1KD tx	DT40 TDP1 CPT	KB-3-1 cytotox	HT1080-NT tox
COCC(C)N=C1SCCN1Cc1ccccc1 (centres undefined)	-6%	i	23%	-10%	i	24%
O=C(Nc1cccc(-c2csc(Nc3ccccc3)n2)c1)c1cc([N+](=O)[O-])cc(C(F)(F)F)c1	u	i	0%	u	u	-25%
COc1cccc(CCNc2ncnc3sc(C(=O)N4CCN(C)CC4)c(C)c23)c1	-40%	x	x	-6%[9.04 µM]	x	x
Cc1nc(-n2nc(C)c(Cc3ccc4c(c3)OCO4)c2C)sc1C(=O)Nc1ccc(Cl)cc1	-29%	i	x	-19%	i	x
Cc1cc(Cl)ccc1OCC(=O)N(Cc1ccc(N(C)C)cc1)CC1CCCO1 (centres undefined)	26µM*	x	x	u	x	x
Cc1ccc(C(C)C)c(OCC(=O)N/N=C/c2cccn2C)c1	15µM*	i	-5%	u	i	-4%
COc1ccc(C(OCC(O)CNCCc2ccccc2)c2ccc(OC)cc2)cc1 (centres undefined)	18µM*	16µM*	23µM*	23µM*	u	23µM*
COc1ccc(C(=O)NCCN(C)C)c2nc3ccccc3cc12	0.16µM*	8.2µM*	21µM*	0.18µM*	u	u
CCOc1ccc(-c2nc(CCl)cs2)cc1	u	i	10%	10µM*	i	10%
Cc1ccc(/C=N/NC(=O)c2nnn(-c3nonc3N)c2C(C)C)s1	-22%	i	6%	-12%	i	11%
COc1ccc(Cl)cc1NC(=O)CN(C)C(C)C(=O)NC(=O)NC1CCCCC1 (centres undefined)	18µM*	u	-11%	u	i	-9%
